# A selection follows.
# CYP2C9 activ: CYP2C9 (human) activation. AID 1024. activation factor at 5 µM. actives 1.4% (n = 96,000). recombinant CYP2C9, luciferin-H conversion, luminescence; stronger effect = higher value; factor 1 = untreated enzyme, 0 = blocked. P11712;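 active = activation factor of 2 or more for CYP2C9 at a 5 µM dose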;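 also: 0 = sulfaphenazole-blocked wells and 1 = vehicle-only wells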
# CYP2C9 inhib: inhibitors of human CYP2C9; inhibition, % at 5 µM; P11712; CYP2C9 Supersomes, luciferin-H conversion, luminescence; actives 20% (n = 96,000);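 active = blocking of liver enzyme CYP2C9 beyond about 50% at 5 µM, limit read from the data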
# Cav32 inh: human Cav3.2 channel inhibition, primary screen; B-score at 10 µM; O95180; Cav3.2-expressing cells, Fluo-4 calcium fluorescence FDSS; stronger effect = lower value; actives 4% (n = 100,000);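 active = single-dose well whose peak fluorescence ratio is a statistical outlier from its plate by either plate-standardised score or position-corrected B-score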
# CYP2C19 inh: human CYP2C19 inhibition; P33261; CYP2C19 Supersomes, luciferin-H EGE luminescence, 30 min; inhibition, % at 5 µM; actives 21% (n = 96,000); AID 778;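 active = CYP2C19 inhibition above a set limit at 5 µM in the primary screen, cut at about 50% in these data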;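 also: plate controls were negative control wells for no effect and 2.5 mM tranylcypromine positive control for full effect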
# Target sequence (P33261 whole entry, looked up): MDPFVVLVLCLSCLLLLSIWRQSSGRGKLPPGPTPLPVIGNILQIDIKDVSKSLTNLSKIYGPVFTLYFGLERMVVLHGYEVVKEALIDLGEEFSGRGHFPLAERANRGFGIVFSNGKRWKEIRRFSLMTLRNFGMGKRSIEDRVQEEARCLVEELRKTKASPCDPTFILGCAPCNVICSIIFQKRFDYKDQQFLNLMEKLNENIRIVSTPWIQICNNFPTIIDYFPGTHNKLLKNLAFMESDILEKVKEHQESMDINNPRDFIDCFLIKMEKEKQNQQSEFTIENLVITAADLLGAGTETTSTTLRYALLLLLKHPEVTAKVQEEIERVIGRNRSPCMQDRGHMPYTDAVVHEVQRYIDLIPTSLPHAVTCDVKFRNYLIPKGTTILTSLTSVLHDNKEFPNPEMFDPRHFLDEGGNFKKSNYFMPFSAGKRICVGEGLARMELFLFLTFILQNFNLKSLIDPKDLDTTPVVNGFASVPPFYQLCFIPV
# CYP2C19 act: activators of human cytochrome P450 2C19. recombinant CYP2C19, luciferin-H EGE luminescence; stronger effect = higher value; 0 = fully inhibited enzyme, 1 = untreated enzyme. activation factor at 5 µM. 96,000 tested, under 10 active. AID 1025;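 active = activation factor of at least 2 at 5 µM in the primary screen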;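 also: 0 = wells with 2.5 mM tranylcypromine and 1 = vehicle-only wells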
# The depositor's hits bear a star; nt = not tested or not shown.
SMILES,CYP2C9 activ,CYP2C9 inhib,Cav32 inh,CYP2C19 inh,CYP2C19 act
Cc1ccc(C(=O)N2CCN(c3ccccc3)CC2)cc1C,1.5,-47,0.091,69*,0.3
COc1ccc(OC)c(S(=O)(=O)Nc2cccc(F)c2)c1,0.3,68*,-0.42,89*,0.1
COC(=O)COc1ccc(C(=O)OC)cc1,0.7,29,-0.016,81*,0.2
c1cncc(CNC2CCCc3ccccc32)c1 (stereo not drawn),1.2,-16,-0.19,-14,1.1
COC(=O)c1ccc2c(c1)N(Cc1nc(-c3cccc(C)c3)oc1C)C(=O)C1CCCN21 (stereo not drawn),0.6,37,nt,44,0.6
Cc1ccc(-c2c3c(=O)n(C)c(=O)n(C)c3cn2Cc2cccnc2)cc1,1,3,3.2,31,0.7
N#CC1=C(N)c2ccccc2CC12CCCCC2,0.2,78*,-2.2,41,0.6
CC(C)CCNC(=O)c1c(CSc2ccccc2)noc1C(=O)NCc1ccccc1,nt,nt,0.092,nt,nt
COC(=O)CCC(NC(=O)OCc1ccccc1)C(=O)NC(CC(C)C)C(=O)OC (stereo not drawn),0.3,68*,-0.91,36,0.6
COc1ccc(-c2csc(N3CCN(C(=O)c4ccccc4)CC3)n2)cc1,nt,nt,-2.6,nt,nt
Cc1onc(-c2ccccc2)c1C(=O)Nc1nc2c(s1)CCCC2,0.5,46,0.059,28,0.7
C=CCn1c(SCC(=O)Nc2ccc3c(c2)OCO3)nnc1-c1ccccc1O,0.6,40,-1.5,42,0.6
OCC[C@H]1C[C@H](O)[C@@H](O)[C@]2(CCCO2)O1,nt,nt,1.6,nt,nt
CCOC(=O)C1CCN(Cc2cnc(Oc3ccc(C(C)(C)C)cc3)s2)CC1,0.6,37,-0.58,40,0.6
CC(=O)Nc1ccc(OC(=O)c2cccnc2)cc1,1.1,-14,0.027,-11,1.1
CCOC(=O)CNC(=O)Cn1cnc2c(nnn2-c2ccc(C)cc2)c1=O,1.2,-16,0.14,-9,1.1
CCC(=O)Nc1ccc(-c2nn3c(C)nnc3s2)cc1C,1,0,0.19,13,0.9
COC(=O)[C@H]1[C@@H](C)N(Cc2ccccc2)C(=O)N[C@H]1c1ccccc1,nt,nt,0.46,nt,nt
CCN(CC(=O)Nc1ccc2c(c1)OCO2)Cc1nc2ccccc2c(=O)[nH]1,0.2,81*,0.68,77*,0.2

# Assay outcomes (PubChem BioAssay)
